In the supplement of paper PMC6555819:

Experiments:
Assay in all cases: PBM binding z-score (relative to random genomic background probes); higher = stronger binding; sequences stand for … in GC…GCGATTGACAGCGTAGAATGAAGG
[1] = tested on: FXR:RXRa (NR concentration 270 nM, RXRa partner concentration 90 nM)
Outline: (§1)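 Ligand-free nuclear receptor dimers were applied to custom Agilent 4×180K protein-binding microarrays whose double-stranded probes carried direct-repeat seeds, single-nucleotide variants, half-site ablations and random human genomic background sequences in 34-nt variable regions. Incubation lasted 1 h. Binding z-scores were computed against the random background probes from regression-normalized fluorescence.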

[2] = tested on: LXRa:RXRa (NR concentration 270 nM, RXRa partner concentration 90 nM)
Outline: as §1

[3] = tested on: LXRa homodimer (NR concentration 270 nM)
Outline: as §1

[4] = tested on: LXRb:RXRa (NR concentration 270 nM, RXRa partner concentration 90 nM)
Outline: as §1

[5] = tested on: PPARa:RXRa (NR concentration 270 nM, RXRa partner concentration 90 nM)
Outline: as §1

[6] = tested on: PPARg:RXRa (NR concentration 180 nM, RXRa partner concentration 90 nM)
Outline: as §1

[7] = tested on: PPARg:RXRa 270nM:90nM, anti-RXR (NR concentration 270 nM, RXRa partner concentration 90 nM)
Outline: as §1

[8] = tested on: PPARg:RXRa 30nM:10nM, anti-RXR (NR concentration 30 nM, RXRa partner concentration 10 nM)
Outline: as §1

[9] = tested on: PPARg:RXRa 90nM:30nM, anti-RXR (NR concentration 90 nM, RXRa partner concentration 30 nM)
Outline: as §1

Sequence	PBM binding z-score [1]	PBM binding z-score [2]	PBM binding z-score [3]	PBM binding z-score [4]	PBM binding z-score [5]	PBM binding z-score [6]	PBM binding z-score [7]	PBM binding z-score [8]	PBM binding z-score [9]
CCGAGTAGGTTACGAGGGGGCATTGAGTGCGAAT	2.26	7.11	1.25	6.12	3.55	2.61	3.24	1.03	2.58
TCGAGTAGGTGACGGGGGCATTCAGGGATGAAGA	2.66	2.37	0.394	4.6	3.82	5.16	5.26	3.32	4.67
CCGAGTAGGTTACGAGAGGGCATTCAGTGCGAAT	1.04	7.41	2.68	5.96	2.19	1.48	1.64	-0.24	0.958
CTATGTAGGTTAAGGTGGTCATTCAGTTTGAAAG	1.04	1.15	0.413	1.09	3.64	5.35	4.98	2.07	4.28
CTATGTAGCTTAAGGGGGTCATTCAGTTTGAAAG	4.38	4.44	3.06	6.2	5.27	3.24	4.6	2.16	3.67
TCGAGTAGGTTACGGGGGAATTCAGGGATGAAGA	0.979	1.58	0.0777	2.86	2.8	3.75	4.02	2.24	3.53
CTATGTAGGTTAAGGGGGTTATTCAGTTTGAAAG	2.37	2.74	1.14	5.09	5.34	7.83	7.16	5.05	7.12
TCGAGTAGTTTACGGGGGCATTCAGGGATGAAGA	1.17	2.22	0.776	4.38	2.69	1.11	2.83	2.71	2.91
CCGAGTAGGTTACGTGGGGGCATTCAGTGCGAAT	2.27	7.98	1.53	6.74	3.6	1.87	3.65	0.89	2.73
CCGCGTAGGTTACGAGGGGGCATTCAGTGCGAAT	2.11	7.21	1.61	6.37	3.17	0.847	2.86	0.411	2.18
CTATGTAGGATAAGGGGGTCATTCAGTTTGAAAG	4.36	4.48	2.61	5.97	5.61	5.71	5.95	3.41	5.43
TCGAGTCGGTTACGGGGGCATTCAGGGATGAAGA	1.7	1.82	0.317	4	2.75	1.46	2.62	1.58	2.15
CGATGTAGGTTAAGGGGGTCATTCAGTTTGAAAG	5.57	4.7	3.53	6.23	5.85	8.23	7.56	6.22	7.61
TCGAGTAGGTTACGGGGCCATTCAGGGATGAAGA	0.993	0.505	-0.236	0.939	2.58	3.24	3.52	1.65	2.58
CCGAGTAGGTTACGAGGGGGCTTTCAGTGCGAAT	1.47	3.54	0.44	4.05	2.66	1.29	2.7	0.558	1.82
CAATGTAGGTTAAGGGGGTCATTCAGTTTGAAAG	3.39	5.38	3.82	6.46	6.05	8.91	8.13	6.58	8.44
CTATGTAGGTTAAGGGGGTCCTTCAGTTTGAAAG	1.09	1.76	0.414	3.75	4.29	6.59	6.57	4.47	6.41
CTATGTAGGTTAAGGGGGTCATGCAGTTTGAAAG	5.42	4.98	1.95	6.22	6.35	9.11	8	6.71	8.07
CTAGGTAGGTTAAGGGGGTCATTCAGTTTGAAAG	4.79	4.89	2.54	6.08	5.56	6.17	6.57	3.72	5.95
CCGAGTAGGTTACGAGGGGGCATACAGTGCGAAT	2.06	6.92	1.29	6.04	3.52	2.73	3.69	1.1	2.54
TCGAGTAGATTACGGGGGCATTCAGGGATGAAGA	1.41	1.87	0.702	4.05	2.53	1.06	2.64	2.04	2.12
TCGAGTAGGTTACGGGGGCATTTAGGGATGAAGA	3.13	3	0.674	5.04	4.52	6.04	5.65	2.96	4.66
CCGAGTAGGTTACGAGGGGGCATCCAGTGCGAAT	1.87	6.84	1.45	5.77	3.24	2.67	3.34	0.797	2.31
CTATGTAGTTTAAGGGGGTCATTCAGTTTGAAAG	4.48	4.76	3.99	6.25	5.3	4.03	5.19	2.68	4.56
TCGAGTAGGTTACCGGGGCATTCAGGGATGAAGA	0.549	0.561	-0.39	0.585	2.27	2.79	2.86	1.46	2
TCGAGTAGGCTACGGGGGCATTCAGGGATGAAGA	1.68	1.1	-0.259	3.17	2.56	1.6	2.51	1.38	1.8

Sequence	PBM binding z-score [1]	PBM binding z-score [2]	PBM binding z-score [3]	PBM binding z-score [4]	PBM binding z-score [5]	PBM binding z-score [6]	PBM binding z-score [7]	PBM binding z-score [8]	PBM binding z-score [9]
CTATGTAGGTTATGGGGGTCATTCAGTTTGAAAG	5.57	5.53	4.32	6.32	6.04	8.27	7.54	5.25	7.06
CCGAGTAGGTTACGAGGGGGCATTCGGTGCGAAT	1.7	7.08	1.42	6.21	3.53	2.41	3.16	0.729	2.56
TCGAGTAGGTTACGGGGGCATTCGGGGATGAAGA	3.14	3.56	0.662	5.09	4.28	6.03	5.81	3.14	4.8
CTATGTAGGTTAAGGGGGTCACTCAGTTTGAAAG	4.57	4.36	1.65	5.87	5.91	8.64	7.98	6.23	8.19
CCGAGTAGGTTACGAAGGGGCATTCAGTGCGAAT	0.672	6.11	-0.15	4.02	1.83	1.04	1.55	-0.292	0.939
CCGAGTAGGTTACGATGGGGCATTCAGTGCGAAT	0.181	6.63	-0.148	3.71	1.42	0.775	1.01	-0.257	0.557
CTATGTAGGTTAAAGGGGTCATTCAGTTTGAAAG	6.38	5.21	4.18	5.82	6.43	9.57	8.21	7.05	8.61
CTATGTAGGTTAAGGGGGTCATTCAGTTTGAAAG	5.62	5.08	3.54	6.24	6.31	9	7.99	6.08	8.01
CCGAGTATGTTACGAGGGGGCATTCAGTGCGAAT	1.03	4.44	0.955	3.9	2.28	0.244	1.45	0.332	1.29
CCGAGTAGGTTACGAGGGGGCATTCAGTGCGAAT	2.35	6.98	1.84	6.35	3.42	2.22	3.3	1.24	2.55
CCGAGTAGGATACGAGGGGGCATTCAGTGCGAAT	0.863	1.35	0.542	3.08	1.75	0.323	1.47	0.0307	1.08
TCGAGTAGGTTACGGGGGCAATCAGGGATGAAGA	1.97	2.28	0.238	4.49	4.14	6.62	5.6	3.37	4.85
CTGTGTAGGTTAAGGGGGTCATTCAGTTTGAAAG	5.15	4.93	3.47	6.55	5.67	6.19	6.47	4.23	5.78
CCGACTAGGTTACGAGGGGGCATTCAGTGCGAAT	2.03	6.99	1.82	6.19	3.16	2.68	3.48	1.66	2.47
TCGCGTAGGTTACGGGGGCATTCAGGGATGAAGA	2.62	3.1	0.819	5.1	4.31	4.62	4.92	3.28	3.93
TCGAGTAGGTTAGGGGGGCATTCAGGGATGAAGA	3.28	3.15	1.42	5.64	3.3	5.66	4.97	3.63	5.01
CTATGTAGGTTAAGGGGGTCATTCTGTTTGAAAG	4.82	4.99	2.88	6.33	5.95	8.35	7.68	6	7.63
CTATGTAGGCTAAGGGGGTCATTCAGTTTGAAAG	3.71	3.81	0.999	5.74	5.31	5.77	6.41	3.65	6.14
CCGAGTAGGTTACGAGGGGCCATTCAGTGCGAAT	1.12	5.25	-0.218	3.07	1.76	1.4	1.54	0.0553	0.829
CCGAGTAGGTTACGAGGGAGCATTCAGTGCGAAT	-0.0908	3.55	-0.145	1.05	1.52	1.15	1.55	0.0513	0.563
TCGAGTACGTTACGGGGGCATTCAGGGATGAAGA	2.24	1.79	-0.186	3.82	2.44	0.609	1.72	1.42	1.85
CCGAGTAGGTTACGAGGGGGCACTCAGTGCGAAT	2.63	6.57	0.708	5.48	3.35	2.36	3.18	1.09	2.12
CTATGTAGGTTAAGGGGGTCATTCCGTTTGAAAG	4.77	5.26	3.1	6.22	6.1	8.1	7.77	5.98	7.6
CTATGTAGGTTAAGGGGGTCGTTCAGTTTGAAAG	2.32	2.72	0.932	5.37	5.33	7.56	7.03	4.96	6.85
CCGAGTAGGTTACGGGGGGGCATTCAGTGCGAAT	4.53	6.83	3.13	7.21	3.74	4.54	4.46	2.55	3.84
CTATGAAGGTTAAGGGGGTCATTCAGTTTGAAAG	5.47	5.4	3.45	6.37	5.65	5.21	6.01	3.46	5.16
